Measurements from PubChem BioAssay (Tox21).
Inconclusive results are not listed. Where a call stands in place of a potency, no number is given. The source made the active and inactive calls. The call rests on the fitted dose curve.

test: qHTS assay to identify small molecule antagonists of the sonic hedgehog signaling (Shh) pathway (AID 1259369); settings: NIH/3T3 Gli1-Luc reporter, Shh antagonist, luminescence 24 h; series mostly up to 92.4 µM; further: nearly all actives have a fitted effect of over 45% in size
Text: U.S. Tox21 Program National Center for Advancing Translational Sciences [NCATS] NIH Chemical Genomics Center [NCGC] U.S. Environmental Protection Agency [EPA] National Institutes of Environmental Health Sciences [NIEHS] National Toxicology Program [NTP] U.S. Food and Drug Administration [FDA] Tox21 Assay Overview: The sonic hedgehog (Shh) pathway is essential for normal embryonic development. Dysregulation of the Shh pathway can cause severe developmental defects in organs. Therefore chemicals that interfere with the pathway are potential developmental toxicants. A cell line designated 3T3Gli1-Luc (DMB/OARSA/CFSAN/FDA, Laurel, MD), a NIH/3T3 derived clone containing stably integrated Gli1-Luc reporter is used to detect chemical interference of the Shh pathway, by changes in the expression of the firefly Luc gene under the control of the Gli1 transcriptional response element. This cell line was used to screen Tox21 libraries for identifying and prioritizing the potential developmental toxicants that interfere Shh pathway. Conditioned medium-stimulated mode was used to screen for chemicals inhibiting Shh signaling.
Tox21 Assay Protocol Summary: 3T3 Gli1-Luc cells were dispensed at 2,000 per well in 5uL of culture medium into white solid bottom 1536-well plates (Greiner Bio-One, Monroe, NC) using a Multidrop Combi (Thermo Scientific, Waltham, MA) dispenser. The assay plates were incubated at 37 C and 5% CO2 for 4hr, and then 23nL of compounds dissolved in DMSO and positive control were transferred using a Pintool station (Wako, San Diego, CA). The compound transfer was followed by the addition of 1ul conditioned medium or assay buffer using two separate tips of Flying Reagent Dispenser (FRD, Aurora Discovery, San Diego, CA). The assay plates were incubated at 37C and 5% CO2 for 24hr. For luciferase read, 4uL of Amplite Luciferase reporter gene assay reagent (AAT Bioquest, Inc. Sunnyvale, CA) was added to each well of the assay plates using FRD and incubated at room temperature for 30min. The luminescence signal was measured using a ViewLux plate reader (Perkin Elmer, Shelton, CT).
Potency means the concentration at half of the fitted maximal effect.

SMILES	Potency
COC(=O)C(C)Oc1ccc(Oc2ccc(Cl)cc2Cl)cc1 (stereo not given)	inactive
CCC(C)(C)c1cc(-n2nc3ccccc3n2)c(O)c(C(C)(C)CC)c1	inactive
CN1CCC(N(Cc2ccccc2)c2ccccc2)CC1	18.8 µM (active)
COc1cc(OC)nc(Sc2cccc(Cl)c2C(=O)O)n1	inactive
COc1ncc(F)c2nc(S(=O)(=O)Nc3c(F)cccc3F)nn12	inactive
CC(C=O)Cc1ccc2c(c1)OCO2 (stereo not given)	inactive
CCOC(=O)CP(=O)(OCC)OCC	inactive
CCN(CC)CCOC(=O)C(C)(c1ccccc1)c1ccccc1	inactive
CC(C)CC(N(C)C)C1(c2ccc(Cl)cc2)CCC1 (stereo not given)	inactive
N#Cc1ccncc1	inactive
Fc1cc(Br)ccc1CBr	inactive
ClC(Cl)Br	inactive
CCS(=O)(=O)C(C)(C)S(=O)(=O)CC	inactive
CCCCOC(=O)c1ccccc1C(=O)O	inactive
O=C(N[C@H]1CN2CCC1CC2)c1cc2ccoc2cn1	inactive
N#Cc1c(Cl)cccc1Cl	inactive
CCC1(c2ccccc2)C(=O)NC(=O)NC1=O	inactive
OCCSCSCCO	inactive
Nc1cnn(-c2ccccc2)c(=O)c1Cl	inactive
ClCCOCOCCCl	inactive

SMILES	Potency
C=C(C)CN(CC)c1c([N+](=O)[O-])cc(C(F)(F)F)cc1[N+](=O)[O-]	inactive
CCC#N	inactive
CC1CCC(=O)O1 (stereo not given)	inactive
O=[N+]([O-])c1ccc2c3c(cccc13)CC2	21.7 µM (active)
N#CC(Cl)(Cl)Cl	inactive
CNNC	inactive
C=CCC1=C(C)[C@@H](OC(=O)[C@@H]2[C@@H](C=C(C)C)C2(C)C)CC1=O	inactive
CC1COC2(c3ccccc3Cl)c3cc(Cl)ccc3NC(=O)CN12 (stereo not given)	29.8 µM (active)
CN1C(=S)CN=C(c2ccccc2)c2cc(Cl)ccc21	6.68 µM (active)
O=S(=O)(O)C(F)(F)C(F)(F)C(F)(F)C(F)(F)C(F)(F)C(F)(F)F	inactive
ClC(Cl)C(Cl)Cl	inactive
C[C@]12CC[C@H]3[C@@H](CC=C4C[C@@H](O)CC[C@@]43C)[C@@H]1CC[C@@H]2O	inactive
COc1cccc2c1cc([N+](=O)[O-])c1c(C(=O)O)cc3c(c12)OCO3	1.54 µM (active)
CCCSC(=O)N(CCC)CCC	inactive
CS(=O)(=O)c1cc(C(F)(F)F)ccc1C(=O)c1cnoc1C1CC1	inactive
COC(C)(C)C	inactive
CC1(C)C(=O)NC(=O)NC1=O	inactive
CNC(=O)O/N=C(\C)SC	inactive
CN1C[C@@H](NS(=O)(=O)N(C)C)C[C@@H]2c3cccc4c3c(cn4C)C[C@H]21	inactive
O=C1CN2CCOC2(c2ccccc2Cl)c2cc(Cl)ccc2N1 (stereo not given)	inactive
